In PubChem BioAssay (NCI) one finds growth data, which are given here for 40 compounds.

Compounds without any hit were thinned out: in the full panel of roughly 83,000, 20% have a hit.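 How to read the values: 0–100, growth inhibition (40 = 60% inhibited); 0, no net growth; -100 to 0, cell death (-40 = 40% of starting cells died; -100 = all dead).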 Values without a mark were called inactive. Active and inactive are the calls of the source.

The test relates to NCI-H522 lung. The test can be described thus: NCI-60 one-dose screen, 48 h (100 = growth as untreated, 0 = no growth, -100 = all killed). The note with it: 10 µM. As for the experimental part:
Growth inhibition of the NCI-H522 human Non-Small Cell Lung tumor cell line is measured as a screen for anti-cancer activity. Cells are grown in 96 well plates and exposed to the test compound for 48 hours. Compounds are tested at a single concentration, which is 10^-5 M for most compounds. The reported endpoint is percent growth (GI% or GIPRCNT), where numbers from 0 - 100% represent growth inhibition, and numbers from -100% - 0 represent cell death. For example, a value of 40 represents 60% growth inhibition. A value of 0 means no net growth occurred over the course of the experiment. A value of -40 indicates 40% of cells at the beginning of the experiment died by the end of the experiment. A value of -100 means all cells are dead at the end of the experiment.
NCI-60 Human Tumor Cell Lines Screen was performed using the standard one-dose NCI protocol, which is described in more detail at https://dtp.cancer.gov/discovery_development/nci-60/default.htm.
Compounds with GIPRCNT values below 10 were considered active. Activity score was based on GIPRCNT using the following formula: […]
Score is 0 for GIPRCNT values of 100 or above, 50 for GIPRCNT values of 0, and 100 for GIPRCNT values of -100.
Consider `O=C(C=P(c1ccccc1)(c1ccccc1)c1ccccc1)c1ccc(Br)cc1`, for which the growth is 59.5%.

Regarding `COc1cc(C2=Nc3c/c(=C\c4c(O)[nH]c5ccc(Cl)cc45)ccc3=N2)cc(OC)c1OC`, the growth is 24.9%.

For the compound `O=C(CCl)N1c2ccccc2Sc2ccc3ccccc3c21`, the growth was -81.1% (active).

Take `NC(=O)c1ccc(Br)o1`: the growth is 88.3%.

With `Cc1ccc(C2C=C(c3ccc(Cl)cc3)N=C3SC=CN32)c(Br)c1` (stereo not given), the growth was 80.7%.

Consider `Nc1ccc(Sc2ccc3c4c2cccc4c(=O)n2c4ccccc4nc32)cc1`, for which the growth was 60%.

As for `CCCCOCCOCCOCc1cc2c(cc1Br)OCO2`, the growth was 80.4%.

As to `COc1ccc(-n2nnc3c(sc4ccccc43)c2=O)cc1`, the growth is 56.6%.

`CCCCCc1cc[n+](CC(=O)c2ccc(Cl)cc2)cc1`: the growth is 72.1%.

With `COc1cccc(-c2nnc(COc3ccc(-c4nc5ccc(C)cc5[nH]4)cc3OC)o2)c1`, the growth is 91.2%.

On to `COc1ccc(-c2cn[nH]c2-c2cc(OC)c(OC)c(OC)c2)cc1`, for which the growth is -17.9% (active).

With `CN(C)Cc1cccs1`, the growth was 94.2%.

Turning to `COc1ccc(-c2csc(-c3cc(Cl)cc(Cl)c3Cl)n2)cc1`, the growth is 81.8%.

Consider `CC(C)(C)CC(C)(C)c1ccc(O)c(Cc2ccc(Cl)cc2Cl)c1`, for which the growth is -84.7% (active).

For the compound `COc1cccc2c1O/C(=C\c1ncc([N+](=O)[O-])n1C)C2=O`, the growth was -56.8% (active).

On to `FC(F)(F)c1ccc(-c2ncc(-c3ccc(C(F)(F)F)cc3)c(NCc3cc(C(F)(F)F)cc(C(F)(F)F)c3)n2)cc1`, for which the growth was 43.3%.

As for `CCN(CC)CC(O)CNc1ccnc2cc(Cl)c(Cl)cc12` (stereo not given), the growth was 94.1%.

In the case of `COc1cccc2c1C(=O)c1c(O)c3c(c(O)c1C2=O)C[C@@](O)(C(=O)COC(=O)c1cccnc1)C[C@@H]3OC1CC(N)C(O)C(C)O1` (stereo not given in full), the growth was -75.6% (active).

As to `O=C1CC[C@@H](C(=O)N[C@H]2CSSC[C@@H](C(=O)N/C=C/c3ccc(O)cc3)NC(=O)[C@H](Cc3ccccc3)NC(=O)[C@@H]3CCCN3C(=O)[C@@H]3CCCN3C2=O)N1`, the growth was 87.4%.

On to `Cc1cccc2c(Nc3ccc(NS(C)(=O)=O)cc3)c3ccc([N+](=O)[O-])cc3nc12`, for which the growth is -68.3% (active).

With `COc1ccc(Cn2cc3c(c2-c2cc(OC)c(OC)c(OC)c2)CCc2cnoc2-3)cc1[N+](=O)[O-]`, the growth was 46.2%.

On to `COc1ccc(C2=Cc3ccc(OC(C)=O)cc3OC2)cc1`, for which the growth is 75.4%.

With `Cc1nnc2c3nnc(-c4ccc(Cl)cc4)n3c3ccccc3n12`, the growth is 86.6%.

For the compound `CC(C)C[C@H](NC(=O)Cn1ccc(Nc2ccccc2)cc1=O)B(O)O`, the growth is -24% (active).

Regarding `O=C1/C(=C/c2ccc(O)cc2)Cc2ccc(Cl)cc21`, the growth is -38.8% (active).

For `O=[N+]([O-])c1ccc(-c2nc(-c3ccccc3)c(-c3ccccc3)n2-c2ccccc2)cc1`, the growth was -11.7% (active).

As to `COc1ccc(C(C)=O)cc1N1C(=O)C2C(C1=O)C1(c3ccccc3)C(=O)C2(c2ccccc2)C(c2ccc(C)cc2)=C1c1ccc(C)cc1` (stereo not given), the growth is 21.2%.

Consider `CCOc1nc(-c2ccccc2)cc2c(O)c(C(=O)NC(C)C)[nH]c(=O)c12`, for which the growth is 88.3%.

Consider `C(=C\c1nc2ccccc2s1)/c1ccc(N2CCOCC2)s1`, for which the growth is 64.2%.

Consider `N#CCC1CCCC1`, for which the growth is 109%.

Regarding `CC(=O)Nc1ccc2c(c1)C(N1CC3CCC(CC3)C1)c1ccccc1-2` (stereo not given), the growth is 108%.

Regarding `COc1ccc(-c2nnc(SC/C(=N\O)c3ccccc3)o2)cc1`, the growth was 71.4%.

As for `COc1ccc2nc(/C=C/c3ccc(N(C)C)cc3)sc2c1`, the growth was 90.6%.

For the compound `Nc1ncc(-c2ccc(C(F)(F)F)cc2)c(NC2CCCCCC2)n1`, the growth was -6.45% (active).

In the case of `COc1ccc(CCc2nc3cc(-c4c(C)noc4C)ccc3n2CCN2CCOCC2)cc1`, the growth was 12%.

As to `COc1cccc(C(=O)NNc2nc(N3CCN(C4CCCCC4)CC3)nc(N3CCN(C(c4ccccc4)c4ccccc4)CC3)n2)c1`, the growth was 60.5%.

In the case of `COc1ccc(-c2nnc(N3CCN(C(=O)CN4CCN(c5ccc(Cl)cc5)CC4)CC3)nc2-c2ccc(OC)cc2)cc1`, the growth was 69.8%.

In the case of `Oc1ccccc1-c1nnc(Cn2c(Cc3cccc4ccccc34)nc3ccccc32)o1`, the growth is 92.2%.

Regarding `Nc1ccc(C2=CC(c3ccc(Cl)cc3)N3C=CSC3=N2)cc1` (stereo not given), the growth was -65.9% (active).

Consider `CC(=O)CS(C)(=O)=O`, for which the growth was 93.7%.
